Screening results from PubChem BioAssay.
Hits are enriched below; roughly 9.2% of the tested compounds scored in any of these assays.
ALDH1A1 inh – blocks purified human ALDH1A1 activity; P00352; Purified ALDH1A1, NADH fluorescence, propionaldehyde substrate; Potency, µM (top dose mostly 75.3 µM), actives largely listed as inhibitors; actives 7.3% (n = 220,000)
HPGD inh – HPGD (human) dehydrogenase inhibition; P15428; purified HPGD, NADH fluorescence kinetic, PGE2 substrate; Potency, µM, hits mostly inhibitors; actives 4.3% (n = 150,000)
Target sequence (P15428 whole entry, looked up): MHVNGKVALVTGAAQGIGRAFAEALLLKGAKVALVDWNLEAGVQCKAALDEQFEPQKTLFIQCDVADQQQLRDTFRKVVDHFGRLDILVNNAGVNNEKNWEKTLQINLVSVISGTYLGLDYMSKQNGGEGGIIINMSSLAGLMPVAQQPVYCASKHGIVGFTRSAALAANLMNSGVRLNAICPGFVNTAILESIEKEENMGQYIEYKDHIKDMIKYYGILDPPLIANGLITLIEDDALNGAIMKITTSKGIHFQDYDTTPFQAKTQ
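NADH formation kinetics: reaction with 30 uM PGE2 and 1 mM NAD+ (final), 20 nM enzyme, Tris-HCl pH 8 with Tween 20, after 15 min compound preincubation at room temperature. Fluorescence change, last versus first of five reads.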
HTT cytoprotect – protects HTT-Q103 PC12 cells, measured by ATP; PC12 HTT-Q103 induced, cytoprotection, ATP luminescence, 40 h; Potency, µM (highest dose often 56.4 µM), hits mostly activators; actives 0.14% (n = 230,000); active = well fitted curve in the direction sought with a large enough effect; inconclusive = small, poorly fitted or top-dose-only effect, or another doubt; inactive = no such curve, though single readings can be large; an effect the other way counts as inactive or inconclusive; also: nearly all actives have a fitted effect of over 45% in size
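Readout: ATPlite luminescence (ATP level). Model: stable PC12, inducible Htt exon1 Q103-GFP. Inducer: tebufenozide, 100 nM final. Compounds: dose series. No G418 in medium.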
HttQ103 aggreg – inhibitors of mutant huntingtin aggregate formation in PC12 cells; PC12 HttQ103-GFP aggregates, Acumen cytometry, 40 h; Potency, µM (titrated, usually from 46.1 µM), actives largely listed as inhibitors; actives 1.1% (n = 220,000); active = well fitted curve in the direction sought with a large enough effect; inconclusive = small, poorly fitted or top-dose-only effect, or another doubt; inactive = no such curve, though single readings can be large; an effect the other way counts as inactive or inconclusive; also: nearly all actives have a fitted effect of over 60% in size
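Read-out: GFP aggregate count by laser scanning cytometer (488 nm excitation, 500-530 nm emission, 1–25 µm objects >6 SD above background). Cells: PC12, inducible HTTex1-Q103-GFP, 100 nM tebufenozide; compounds titrated.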
LMNA splice mod – modulators of lamin A splicing. Potency, µM (top dose mostly 46.1 µM), most hits filed as inhibitors. HeLa LMNA splicing GFP/RFP minigene ratio, 48 h. actives 0.01% (n = 200,000). AID 1487; active = well fitted inhibition curve with a large enough effect in the signal ratio, with a control signal flat, not every such curve was filed as active; inconclusive = small, poorly fitted or top-dose-only effect, or effect the other way, or a change in a side signal; the % refers to the signal ratio
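S3 HeLa stable clones carrying a lamin A-EGFP splicing minigene plus DsRed2 were seeded at 600 cells/well in Opti-MEM with 2% FBS, pin-dosed and incubated 48 h at 37°C. Acumen cytometry (488 nm) gave the GFP/RFP total-intensity ratio.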
KDM4E inh – inhibitors of human JMJD2E histone demethylase; B2RXH2; Potency, µM (series often up to 57.1 µM), most hits filed as inhibitors; AID 2147; JMJD2E catalytic domain, FDH-coupled NADH fluorescence (FDH is formaldehyde dehydrogenase); actives 1.6% (n = 230,000); also: nearly all actives have a fitted effect of over 50% in size
Target sequence (B2RXH2 1-337 limits assumed): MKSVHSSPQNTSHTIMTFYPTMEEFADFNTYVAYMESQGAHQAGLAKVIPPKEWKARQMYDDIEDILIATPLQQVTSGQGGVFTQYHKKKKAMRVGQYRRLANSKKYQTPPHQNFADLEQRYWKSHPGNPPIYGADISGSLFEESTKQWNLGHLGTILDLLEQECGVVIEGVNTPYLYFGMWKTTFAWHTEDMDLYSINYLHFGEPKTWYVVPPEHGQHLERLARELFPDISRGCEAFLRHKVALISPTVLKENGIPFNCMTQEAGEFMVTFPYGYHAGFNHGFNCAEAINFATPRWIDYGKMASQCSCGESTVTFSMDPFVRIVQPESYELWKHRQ
A number is an active result; 0 = inactive; ? = inconclusive; - = not tested or not shown; [ ] = another dose, or the depositor's remark. Unless noted, calls follow the shape of the dose curve; as a rule, active = well fitted inhibition curve with a large enough effect (not every such curve was filed as active); inconclusive = small, poorly fitted or top-dose-only effect, or another doubt; inactive = no such curve, though single readings can be large or run the other way.

SMILES	ALDH1A1 inh	HPGD inh	HTT cytoprotect	HttQ103 aggreg	LMNA splice mod	KDM4E inh
CC(C)(C)c1ccc(OCC(=O)NCc2ccco2)c(Br)c1	17.8µM	0	0	0	0	0
Cc1cccn2c(=O)c(C=O)c(N3CCSCC3)nc12	-	-	0[10 µM]	0[9.22 µM]	-	0
CCOCCCNC(=O)C(=O)Nc1c2c(nn1-c1ccc(OC)cc1)CSC2	-	-	-	-	0	-
CCc1nc(OCc2ccccc2)c2sc3nc4c(cc3c2n1)COC(C)(C)C4	0.79µM	0	0	0	0	0
O=C(N/N=C\c1ccccn1)C1COc2cc3ccccc3cc2O1 (stereo not drawn)	?	14µM	0	0	0[0.0737 µM]	0
CC(C)Cn1c(SCC(=O)N2CCCCC2)nc2ccccc2c1=O	22µM	0	0[10 µM]	0	0	0
CC(C)(C)c1cc(Cc2ccccc2)[nH]n1	0	20µM	0	0	0	0
NCCC[C@@H](CC(=O)N[C@@H]1CCCC[C@H]1C(=O)N[C@H](CC(=O)N[C@@H](CCC(=O)O)CC(=O)O)Cc1ccccc1)NC(=O)C[C@H](Cc1ccccc1)NC(=O)[C@@H]1CCCC[C@H]1N	0	0	0[1.9 µM]	-	-	0
COc1ccc(CCN2C(=S)N(C)C(=O)C2CC(=O)Nc2ccc(F)cc2)cc1 (stereo not drawn)	1.3µM	-	0[10 µM]	0[9.22 µM]	?	0
O=c1c(-c2ccc([N+](=O)[O-])cc2)coc2c(O)c(O)ccc12	-	-	0[10 µM]	0[9.22 µM]	-	14µM
O=C(Nc1nnc(SCC(=O)N2CCCCC2)s1)C1CCCCC1	?	14µM	0[10 µM]	0	0	0
COc1cc(/C=C2\SC(=O)N(CC(=O)Nc3cccc(C)c3)C2=O)cc([N+](=O)[O-])c1O	22µM	-	0	0	-	0
COc1ccc(/C=N/NC(=O)C2C(C=C(Cl)Cl)C2(C)C)c(OC)c1 (stereo not drawn)	0	-	0	0[9.22 µM]	?	0
O=C(CC1CCCCC1)NCC1CCCO1 (stereo not drawn)	0	14µM	0	0	0	0
Cc1ccc2c(c1)c(N=NC(N)=O)c(O)n2C	0	-	0[10 µM]	0[9.22 µM]	-	0
O=C(/C=C/c1ccc(S(=O)(=O)N2CCOCC2)cc1)NC(=S)Nc1ccc(Cl)cc1Cl	1.1µM	-	0[10 µM]	?	?	0
COc1ccc(CNC(=O)C(C)N2C(=O)COc3ccc(C)cc32)c(OC)c1 (stereo not drawn)	-	-	0[10 µM]	?	-	0
COc1ccc(-c2c(C)nn(-c3ccccc3)c2N)cc1OC	0	0	0[10 µM]	0	0	0
CCN(CC)C(=O)CSc1nc(C)cc(C)c1C#N	?	-	0	0	0	0
CC(C)OC(=O)/C(C#N)=C\c1cccnc1	8.91µM	-	0[10 µM]	0[9.22 µM]	0	0
C=CCn1c(C)nc2c(sc3nc4c(cc32)COC(C)(C)C4)c1=O	?	-	0[10 µM]	0[9.22 µM]	-	?
COc1ccc(N2C(=O)C(=O)/C(=C(/O)c3ccc(C)cc3)C2c2cccnc2)cc1 (stereo not drawn)	7.9µM	0	0[10 µM]	0	0	0
CCOc1ccc(CN(C)C(=O)CCl)cc1	0.05µM	-	0[10 µM]	0[9.22 µM]	-	?
CC1CC2(CCCCC2)N2C(=O)C(=O)c3cccc1c32 (stereo not drawn)	0.045µM	0	0	0	0	0
CCc1ccc2[nH]c(=O)c(C(c3nnnn3CC3CCCO3)N3CCCc4ccccc43)cc2c1 (stereo not drawn)	7.9µM	0	0	0	0	?
SMILES	ALDH1A1 inh	HPGD inh	HTT cytoprotect	HttQ103 aggreg	LMNA splice mod	KDM4E inh
CCOc1ccc(CCNC(=O)c2ccc3nc(N4CCOCC4)sc3c2)cc1OCC	-	-	0[10 µM]	0[9.22 µM]	-	0
CC1C/C(=C/c2ccco2)C(=O)/C(=C/c2ccco2)C1 (stereo not drawn)	14.1µM	0	-	?	?	0
CCCC[C@@H]1CN2[C@H](c3ccc(Br)cc3)[C@H](C)CC[C@H]2C(=O)O1	0[13.5 µM]	-	0[10 µM]	-	-	-
COc1ccccc1CNc1ncnc2ccc(-c3ccc(C(=O)N(C)C)cc3)cc12	?	-	0	-	?	-
O=C(c1cccc(F)c1)N1CCC2(CC1)CN(c1cccc(-c3ccccc3)c1)C2	?	?	0	-	-	-
S=c1[nH]nc(-c2ccc3ccccc3n2)n1-c1ccc(Cl)cc1	?	10µM	0[10 µM]	0	0	0
COc1ccc(CNc2ncnc3c2[nH]c2ccccc23)cc1	-	-	0[10 µM]	0[9.22 µM]	-	?
O=c1c2cc(-c3ccccc3)sc2nc2n1CCC2	?	-	0[10 µM]	0	0	35µM
COc1ccc(S(=O)(=O)NCc2ccc(C(=O)N3CCc4ccccc4C3)cc2)cc1	0	2.82µM	0[10 µM]	0	?	0
CC1(CC(=O)Nc2ccccc2)NC(=S)N(c2ccccc2)N1 (stereo not drawn)	11.2µM	-	0[10 µM]	0	0	0
C=CC[C@@H]1C=C[C@@H](O/N=C2/C[C@@H](O)[C@@H](O)[C@@H]3[C@@H]4C(=O)N(CC)C(=O)[C@H]4CC[C@@H]23)[C@@H](CO)O1	0[13.5 µM]	-	0[10 µM]	-	-	-
Cc1ccc(CNC(=O)c2ccc3c(=O)n(CCCN4CCCC4=O)c(=S)[nH]c3c2)cc1	?	0	0[10 µM]	0	0	0
CN(C)CCCNc1ncc(C(F)(F)F)cc1Cl	0	-	?	0	?	0
CC(=O)Nc1ccc(-c2nnc(SCC(=O)Nc3ccc4c(c3)oc3ccccc34)n2C)cc1	0.4µM	0	0	0	0[0.0737 µM]	0
COc1ccc(N2C(=O)CC(N3CCC(c4nc5ccccc5[nH]4)CC3)C2=O)cc1 (stereo not drawn)	?	0	0	?	0	0
CCC(C)[C@H](NC(=O)N1CCC(C)CC1)C(=O)OC (stereo partly drawn)	0	-	0[10 µM]	0[9.22 µM]	-	0
O=C(CCc1nc2ccccc2s1)OCC(=O)c1ccc[nH]1	0	-	0	0	0	0
N#C/C(=C(/O)CO/N=C/c1ccccc1Cl)c1nc2ccccc2[nH]1	0	-	0[10 µM]	0[9.22 µM]	-	0
NCCC[C@@H](CC(=O)N[C@@H]1CCCC[C@H]1C(=O)N[C@H](CC(=O)N[C@@H](CCC(=O)O)CC(=O)O)Cc1ccccc1)NC(=O)C[C@H](Cc1ccccc1)NC(=O)[C@@H]1CNCC[C@H]1N	0	0	0	-	-	0
c1ccc(CSc2nnc(-c3ccncc3)o2)cc1	?	0	0	?	?	0
C=CCn1c(SCC(=O)N(C)C2CCS(=O)(=O)C2)nc2ccccc2c1=O (stereo not drawn)	0	-	0[10 µM]	0	0	0
Cc1ccc(-n2ncc(C(=O)NCCN3CCc4ccccc4C3)c2C2CCN(C(=O)OC(C)(C)C)CC2)c(C)c1	-	-	-	-	0	-
O=C(O)c1c(Cl)c(Cl)c(Cl)c(Cl)c1C(=O)N1CCCC1	0	0	0	0	0	0
CC1CN(C(=S)NC(=O)c2ccc([N+](=O)[O-])cc2)CC(C)O1 (stereo not drawn)	0	0	0	0	0	0
CC(=O)c1cccc(NC=C2C(=O)OC3(CCCCC3)OC2=O)c1	2.2µM	0	0	0	0	0
Cc1ccc(NC(=S)NC(=O)c2c(-c3ccccc3Cl)noc2C)cc1	7.9µM	0	0	0	0	0
Cc1ccc2cc3cc(C(=O)N4CC(C)CC(C)C4)oc3nc2c1 (stereo not drawn)	25.1µM	15.8µM	0[10 µM]	0	0	0
O=C(Oc1ccccc1)N1CCC2(CCCN(c3ccc(-c4ccccc4)cc3)C2)CC1	?	0	0	-	-	-
Cc1ccc(-n2cc(C(=O)OCc3ccc(F)c(F)c3)c3ccccc3c2=O)cc1	-	-	-	-	0	-
